The text below walks through data of PubChem BioAssay AID504652 (National Center for Advancing Translational Sciences (NCATS), 2011).

Screen size: about 360,000 compounds; about 11,000 (3.1%) were called active. This excerpt belongs to a sample that is enriched for actives. A number with no mark means an inactive call. Cut-off read from the data, not from the text of the source: active = activity change below about -30%; inactive = the rest.
% is set by controls: 0 for no effect and ±100 for the full control effect.

D(1A) dopamine receptor (Homo sapiens), sequence (P21728 whole entry, looked up): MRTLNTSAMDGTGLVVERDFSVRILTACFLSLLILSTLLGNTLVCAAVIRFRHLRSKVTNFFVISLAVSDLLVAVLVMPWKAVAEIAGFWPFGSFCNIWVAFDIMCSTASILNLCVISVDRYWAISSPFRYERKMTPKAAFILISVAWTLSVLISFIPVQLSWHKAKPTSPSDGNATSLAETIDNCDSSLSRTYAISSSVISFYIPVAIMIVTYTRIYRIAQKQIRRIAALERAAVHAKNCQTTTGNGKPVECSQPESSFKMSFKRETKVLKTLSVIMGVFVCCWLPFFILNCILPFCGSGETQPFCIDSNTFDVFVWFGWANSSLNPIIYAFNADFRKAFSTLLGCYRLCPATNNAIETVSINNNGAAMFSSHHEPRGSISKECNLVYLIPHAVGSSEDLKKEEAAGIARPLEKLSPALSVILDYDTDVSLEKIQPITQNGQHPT

The experiment deals with D(1A) dopamine receptor (Homo sapiens) (UniProt P21728). Description: Antagonist of Human D 1 Dopamine Receptor: qHTS. The note with it: HEK293 TREx D1 cells, calcium flux, dopamine EC80; at 10 µM; stronger effect = lower value. An outline of the steps:
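Allosteric or orthosteric antagonism assessed as attenuation of the calcium response to EC80 dopamine, added 180 s after compound, in induced HEK293 Trex D1 cells loaded with no-wash calcium dye.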
For orientation: Quantitative high-throughput screening tests each substance at several concentrations.
Take `CCc1cccc(NC(=O)c2cc(-c3ccccc3)n[nH]2)c1`: the activity change, negative = inhibition is -7.87%.
The value for `Cc1cc(C)cc(OCC(=O)Nc2ccc(S(=O)(=O)Nc3ccccn3)cc2)c1` was -0.845%; that for `Cc1cc(C)cc(NS(=O)(=O)c2ccc(-c3cc(C)no3)s2)c1` was -9.8%; that for `O=C(Nc1cccc(Cl)c1)c1csnn1` was 0.926%.
For the compound `CCOC(=O)C1CCN(C(=O)CSc2c3c(nc4ccc(Cl)cc24)CCCC3)CC1`, the activity change, negative = inhibition was -13.5%.
The value for `COc1cccc(-c2nnc(SCC(=O)N3CCC(C)CC3)o2)c1` was 2.47%.
Turning to `CC(=O)c1ccc(N2CCN(C(=O)CCc3ccccc3)CC2)cc1`, the activity change, negative = inhibition was 3.26%.
The value for `CCC(=O)N(Cc1ccccc1)c1ccccn1` was -9.42%.
The value for `COc1ccc(C(C)=O)cc1COc1ccc(Cl)c(C)c1` was 0.455%; that for `CCOC(=O)c1c(N)n(-c2cccc(C)c2C)c2nc3ccccc3nc12` was -1.89%; that for `COc1cc(-n2c(C)nc3cc(C(=O)NCc4ccco4)ccc32)cc(OC)c1OC` was -14.8%.
As for `CN(CC(=O)NCC(c1ccccc1)N1CCCC1)S(=O)(=O)c1ccc(Cl)cc1` (stereo not drawn), the activity change, negative = inhibition was 12.1%.
The value for `COc1cc(Cl)ccc1OCc1cc(C(=O)N(C)CCc2c(C)n[nH]c2C)no1` was -50% (active).
The value for `O=C(Nc1ccncc1)Nc1ccc(F)cc1` was 9%; that for `CCn1cc(C(=O)NCc2ccc3c(c2)OCO3)c2cc(OC)c(OC)cc2c1=O` was -40.7% (active); that for `CCC(C(=O)Nc1cccc(-c2nc3cccnc3s2)c1C)c1ccccc1` (stereo not drawn) was -4.82%.
The value for `CCOC(=O)N1CCC(Nc2c(NCCN3CCN(c4cccc(Cl)c4)CC3)c(=O)c2=O)CC1` was -24%; that for `CCOc1cc(NC(=S)NCc2ccco2)c(OCC)cc1NC(=O)c1ccco1` was -1.48%.
`O=C1CSc2ccc(S(=O)(=O)NCc3ccccc3)cc2N1`: the activity change, negative = inhibition is -44.7% (active).
The value for `CCOc1ccc(NC(=O)CCC(=O)N2CC(C)Oc3ccc(C)cc32)cc1` (stereo not drawn) was -0.916%.
Turning to `CCOc1ccccc1C(=O)NC1(C(F)(F)F)NC(=O)N(CCc2ccc(OC)c(OC)c2)C1=O` (stereo not drawn), the activity change, negative = inhibition is 12%.
The value for `COc1cccc(Cn2cc(/C=N/NC(=O)c3cc(O)cc(O)c3)c3ccccc32)c1` was 3.21%; that for `Cc1cccc(NC(=O)CSc2nnc(CNC(=O)c3cccc(C)c3)n2-c2ccccc2)c1` was -12.8%.
